Assay outcomes (PubChem BioAssay)
In the library only some 10% were active in any assay of this set; here they are far more common.
JMJD2A Tudor inh = JMJD2A Tudor domain (human) inhibition | O75164 | 390,000 compounds, 4.4% hits | Potency, µM (top dose mostly 114 µM), without a hit: at the top dose activity change, negative = inhibition, most hits filed as inhibitors | AlphaScreen JMJD2A-Tudor / H3K4me3 peptide binding; further: on the % scale 0 is the no-effect control and ±100 the full control effect; nearly all actives have a fitted effect of over 50% in size
GLS inhibitor = inhibitors of human glutaminase (GLS); AID 624170; O94925; GLS enzymatic activity, qHTS titration; Potency, µM (highest dose often 45.5 µM), inactives show at the highest dose activity change, negative = inhibition, usual class: inhibitors; 410,000 compounds, 0.21% hits; further: on the % scale 0 is the no-effect control and ±100 the full control effect
Target sequence (O94925 whole entry, looked up): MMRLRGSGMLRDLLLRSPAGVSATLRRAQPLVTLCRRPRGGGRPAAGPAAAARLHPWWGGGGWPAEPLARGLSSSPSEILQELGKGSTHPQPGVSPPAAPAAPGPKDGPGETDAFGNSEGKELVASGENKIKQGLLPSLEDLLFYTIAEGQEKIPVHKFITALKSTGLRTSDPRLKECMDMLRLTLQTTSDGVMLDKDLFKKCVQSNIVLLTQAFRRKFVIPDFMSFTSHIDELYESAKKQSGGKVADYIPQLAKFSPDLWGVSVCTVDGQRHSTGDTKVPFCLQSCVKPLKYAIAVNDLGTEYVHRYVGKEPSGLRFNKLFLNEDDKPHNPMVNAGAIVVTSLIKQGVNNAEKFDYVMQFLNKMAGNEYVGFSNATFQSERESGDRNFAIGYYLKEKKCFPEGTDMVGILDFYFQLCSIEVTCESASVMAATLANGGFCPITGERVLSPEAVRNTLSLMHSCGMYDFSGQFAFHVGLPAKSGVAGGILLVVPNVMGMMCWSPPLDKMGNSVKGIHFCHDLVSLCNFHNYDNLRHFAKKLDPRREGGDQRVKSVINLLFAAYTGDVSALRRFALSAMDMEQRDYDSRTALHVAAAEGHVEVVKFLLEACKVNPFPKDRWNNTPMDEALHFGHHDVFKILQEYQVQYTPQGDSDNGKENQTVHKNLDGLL
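Two-point fluorescence kinetic (t0, 30 min RT) for hKGA; glutamate detected via glutamate oxidase–HRP–Amplex Red. Substrate: 1 mM L-glutamine solution; buffer 45 mM KH2PO4, pH 8.2.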
L3MBTL1 block = inhibitors of human L3MBTL1. AlphaScreen L3MBTL1–H3K9me1 peptide binding. 230,000 compounds, 0.66% hits. Q9Y468. AID 485360. Potency, µM (titrated, usually from 57.1 µM), inactives show at the highest dose activity, negative = inhibition, most hits filed as inhibitors; further: on the % scale 0 is the no-effect control and ±100 the full control effect; nearly all actives have a fitted effect of over 60% in size
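L3MBTL1 (50 nM) pre-complexed 30 min with biotinylated H3(1-15)K9me1 peptide (75 nM), then compounds added for 30 min at room temperature; AlphaScreen streptavidin donor/nickel chelate acceptor beads (10 ug/mL final) read after 30 min dark incubation.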
HP1b binding inh = HP1-beta chromodomain-methylated histone interaction inhibition; P83916; AlphaScreen HP1-beta / biotin-H3K9me3 peptide binding; Potency, µM (doses to about 114 µM), without a hit: top-dose activity change, negative = inhibition, usual class: inhibitors; 390,000 compounds, 0.56% hits; AID 540317; further: nearly all actives have a fitted effect of over 70% in size
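AlphaScreen: HP1-beta (50 nM) preformed 30 min with biotin-H3(1-18)K9me3 peptide (50 nM) in PBS pH 7.4, 0.01% Tween-20. Compound added for 30 min at RT, then streptavidin donor/nickel chelate acceptor beads (10 ug/mL) for 30 min.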
G9a inh = G9a (human) methyltransferase inhibition | Q96KQ7 | G9a H3K9 monomethylation, AlphaScreen, 2 h | Potency, µM (top dose mostly 102 µM), inactives show at the top dose activity, negative = inhibition, usual class: inhibitors | 350,000 compounds, 8.8% hits | AID 504332; further: on the % scale 0 is the no-effect control and ±100 the full control effect; nearly all actives have a fitted effect of over 75% in size
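Using a bead-based AlphaScreen, monomethylated H3K9 product from 2 h room-temperature reactions (G9a 20 nM, peptide 500 nM, SAM 20 uM) was detected with 0.5 ug/mL rabbit anti-H3K9me1 antibody.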
BAZ2B block = inhibitors of human BAZ2B bromodomain; Q9UIF8; AlphaScreen BAZ2B-H3K14Ac peptide displacement; Potency, µM (highest dose often 114 µM), for inactives: at the highest dose activity change, negative = inhibition, usual class: inhibitors; 360,000 compounds, 4.4% hits; AID 504333; further: on the % scale 0 is the no-effect control and ±100 the full control effect; nearly all actives have a fitted effect of over 60% in size
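Complex of BAZ2B and biotin-H3K14Ac (50 nM apiece) forms over 30 min at RT, then faces library compounds up to 110 uM for another 30 min; AlphaScreen beads added, 20 min dark incubation, luminescence read.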
Active calls of the source: *; [ ] = remark or other dose. The call rests on the fitted dose curve; in most records, active means well fitted curve in the direction sought with a large enough effect; inconclusive means small, poorly fitted or top-dose-only effect, or another doubt; inactive means no such curve, though single readings can be large; an effect the other way counts as inactive or inconclusive. Potency means the concentration at half of the fitted maximal effect.

Screening C=CCN1C(c2cccc(C(F)(F)F)c2)=CS/C1=C(/C#N)c1nnc(N2CCOCC2)n1-c1ccccc1 returned JMJD2A Tudor inh 50.1µM*, GLS inhibitor 0.8%, L3MBTL1 block -14.9%, HP1b binding inh 0.4%, G9a inh 79.4µM* and BAZ2B block 50.1µM*.
Cc1ccc(NC(=S)NNc2ccc(C(=O)O)cc2[N+](=O)[O-])cc1C was read as JMJD2A Tudor inh 7.94µM*, GLS inhibitor inconclusive and HP1b binding inh 50.1µM*.
CCN(CC(F)(F)C(F)F)S(=O)(=O)c1ccc(NC(=O)OC)cc1 was read as JMJD2A Tudor inh 20µM*, GLS inhibitor inconclusive, L3MBTL1 block -0.2%, HP1b binding inh inconclusive, G9a inh 52.6%[59 µM] and BAZ2B block 2.1%.
For CCC(C)c1ccccc1O (stereo not given) the results were JMJD2A Tudor inh -0.7%, GLS inhibitor -3.6%, L3MBTL1 block -0.3%, HP1b binding inh 44.2%, G9a inh -0.9%[0.501 µM] and BAZ2B block -2.5%.
CC(C)OC(=O)c1cccc(C(=O)Oc2ccc(Br)cc2)n1 was read as JMJD2A Tudor inh 0.6%, GLS inhibitor 18.3%, L3MBTL1 block 1.8%, HP1b binding inh 40.7%, G9a inh 19.9% and BAZ2B block 8.6%.
`O=c1cc(-c2ccc(F)cc2)nc(SCc2nc(-c3ccc(Cl)cc3)no2)[nH]1` gave JMJD2A Tudor inh -9.4%, GLS inhibitor -9.9%, HP1b binding inh 4.8%[57 µM], G9a inh -6.7%[59 µM] and BAZ2B block -4.6%.
`Cn1c(=O)c2[nH]c(-c3ccccc3)nc2n(C)c1=O` gave L3MBTL1 block 9.4%, G9a inh 7.5%[59 µM] and BAZ2B block 7.7%.
Screening Oc1cccc(/C=N/n2c(C3CCCCC3)n[nH]c2=S)c1 returned JMJD2A Tudor inh 31.6µM*, GLS inhibitor 4.0%, HP1b binding inh -20.1%, G9a inh 2µM* and BAZ2B block -24.3%.
`Cc1ccc(NC(=O)C2=CC(c3cccs3)=NS(=O)(=O)N2C)cc1` gave JMJD2A Tudor inh -24.6%, GLS inhibitor -10.5%, L3MBTL1 block -8.3%, HP1b binding inh -7.6%, G9a inh 9.1% and BAZ2B block -35.0%.
Brc1ccc(-c2noc(COc3ccc4ccccc4c3)n2)o1 was read as JMJD2A Tudor inh 27.7%, GLS inhibitor -1.5%, HP1b binding inh -0.2%, G9a inh 44.7µM* and BAZ2B block inconclusive.
O=C(NCc1n[nH]c(=S)n1-c1ccccc1)c1ccc(S(=O)(=O)N2CCCCC2)cc1 was read as JMJD2A Tudor inh inconclusive, GLS inhibitor 0.2%, HP1b binding inh 22.0%, G9a inh 8.91µM* and BAZ2B block 8.9%.
`CN1CCC(=NNC(=O)C(=O)NC2CCCCC2)CC1` gave JMJD2A Tudor inh inconclusive, GLS inhibitor 8.2%, HP1b binding inh 8.0%, G9a inh -13.4% and BAZ2B block -11.8%.
`CCOC(=O)C(Cc1ccccc1)C(=O)Nc1cccc(C)c1` (stereo not given) gave JMJD2A Tudor inh -7.5%, GLS inhibitor -6.4%, L3MBTL1 block 7.8%, HP1b binding inh 50.3%, G9a inh -11.8%[59 µM] and BAZ2B block 1.1%.
Screening N#Cc1c(NC(=O)c2ccc(Cn3cc(Br)cn3)o2)sc2c1CCCCCC2 returned JMJD2A Tudor inh -17.3%, GLS inhibitor -18.7%, L3MBTL1 block -13.2%, HP1b binding inh -1.7%, G9a inh 11.2µM* and BAZ2B block -26.2%.
CCCNC(=O)N1CCN(Cc2ccco2)CC1 was read as JMJD2A Tudor inh -6.9%, GLS inhibitor 2.8%, L3MBTL1 block 0.9%, HP1b binding inh 28.0%, G9a inh -4.0% and BAZ2B block 1.5%.
